Measured values taken from the supplement of paper PMC10849652.
Of roughly 8,800 targets only a part is listed; those with a hit were picked by preference. About 0.5% of all pairs of compound and target were hits.

Columns and labels:
Assay in all cases: log2 fold change, soluble protein after heating vs DMSO (PISA); higher = thermal stabilisation; K562 lysate, 10 uM; active = over 0.2 and 3.5 SD of the protein, either way, in both replicates (recomputed)
ibrutinib = compound: C=CC(=O)N1CCC[C@@H](n2nc(-c3ccc(Oc4ccccc4)cc3)c3c(N)ncnc32)C1 [ibrutinib]
Method in brief: (§1)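 Following dounce homogenisation of K562 pellets in PBS pH 7.4 with 1 mM MgCl2, crude extract at 1 mg/mL protein was incubated for 30 min with 10 μM compound. Aliquots were then heated for 3 min over 48°C-58°C and pooled, NP-40 was added to 0.5% at 4°C, and soluble protein was recovered as the supernatant at 21,000xg for 90 min. Channel-sum-equalised TMTpro 16plex LC-MS/MS quantified this protein. Each value, from duplicates, is a log-two fold change in thermal stability relative to solvent controls.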

[1] = compound: CC(=O)c1cnc2ccc(-c3cc(Cl)c(O)c(Cl)c3)nc2c1N[C@H]1CC[C@H](CN(C)C)CC1
Method in brief: as §1

ralimetinib = compound: CC(C)(C)Cn1c(N)nc2ccc(-c3[nH]c(C(C)(C)C)nc3-c3ccc(F)cc3)nc21 [ralimetinib]
Method in brief: as §1

[2] = compound: CC(C)(O)CC(=O)NCCn1ccc2ncnc(Nc3ccc(Oc4cccc(C(F)(F)F)c4)c(Cl)c3)c21
Method in brief: as §1

[3] = compound: CC(C)C1=C2N=C(C=C(N2N=C1)NCC3=CC=CC=C3)NCCCCCCN
Method in brief: as §1

[4] = compound: CC1=C(C(CC(=O)N1)C2=CC=C(C=C2)C(F)(F)F)C(=O)NC3=C(C=C4C(=C3)C=NN4)F
Method in brief: as §1

[5] = compound: CC1=C(C2=C(C=C1)C(=O)C3=CC=CC=C3N2CCCN)C
Method in brief: as §1

[6] = compound: CC1=C(C=C(C=C1)NC(=O)C2=CC(=CC=C2)C(C)(C)C#N)NC3=CC4=C(C=C3)N=CN(C4=O)C
Method in brief: as §1

[7] = compound: CC1=C(C=C(C=C1)NC(=O)C2=CC(=CC=C2)N(C)C)NC(=O)C3=CC=C(C=C3)O
Method in brief: as §1

[8] = compound: CC1=CC=C(C=C1)SC2=C3C=C(SC3=CN=C2)C(=O)N
Method in brief: as §1

vemurafenib = compound: CCCS(=O)(=O)Nc1ccc(F)c(C(=O)c2c[nH]c3ncc(-c4ccc(Cl)cc4)cc23)c1F [vemurafenib]
Method in brief: as §1

[9] = compound: CCCS(=O)(=O)Nc1ccc(F)c(C(=O)c2c[nH]c3ncc(Cl)cc23)c1F
Method in brief: as §1

barasertib = compound: CCN(CCCOc1ccc2c(Nc3cc(CC(=O)Nc4cccc(F)c4)[nH]n3)ncnc2c1)CCOP(=O)(O)O [barasertib]
Method in brief: as §1

[10] = compound: CC[C@@H]1C(=O)N(C)c2cnc(Nc3ccc(C(=O)NC4CCN(C)CC4)cc3OC)nc2N1C1CCCC1
Method in brief: as §1

volasertib = compound: CC[C@@H]1C(=O)N(C)c2cnc(Nc3ccc(C(=O)N[C@H]4CC[C@H](N5CCN(CC6CC6)CC5)CC4)cc3OC)nc2N1C(C)C [volasertib]
Method in brief: as §1

[11] = compound: CCn1c(C(=O)N(C2CC2)C2CC2)cc2c3c(ncn3C)c(Nc3cc(C)n(C)n3)nc21
Method in brief: as §1

saracatinib = compound: CN1CCN(CCOc2cc(OC3CCOCC3)c3c(Nc4c(Cl)ccc5c4OCO5)ncnc3c2)CC1 [saracatinib]
Method in brief: as §1

sotrastaurin = compound: CN1CCN(c2nc(C3=C(c4c[nH]c5ccccc45)C(=O)NC3=O)c3ccccc3n2)CC1 [sotrastaurin]
Method in brief: as §1

[12] = compound: CCn1cc(-c2ccnc3[nH]c(-c4cccc(CN(C)C)c4)cc23)c(-c2ccc(NC(=O)N(C)C)cc2)n1
Method in brief: as §1

[13] = compound: CN1CCC(CNc2ccc3ncc(-c4cccc(OC(F)(F)F)c4)n3n2)CC1
Method in brief: as §1

Measured: log2 fold change

MAP4 isoform 5 (UniProt P27816)
UniProt P27816, sequence (P27816 whole entry, looked up): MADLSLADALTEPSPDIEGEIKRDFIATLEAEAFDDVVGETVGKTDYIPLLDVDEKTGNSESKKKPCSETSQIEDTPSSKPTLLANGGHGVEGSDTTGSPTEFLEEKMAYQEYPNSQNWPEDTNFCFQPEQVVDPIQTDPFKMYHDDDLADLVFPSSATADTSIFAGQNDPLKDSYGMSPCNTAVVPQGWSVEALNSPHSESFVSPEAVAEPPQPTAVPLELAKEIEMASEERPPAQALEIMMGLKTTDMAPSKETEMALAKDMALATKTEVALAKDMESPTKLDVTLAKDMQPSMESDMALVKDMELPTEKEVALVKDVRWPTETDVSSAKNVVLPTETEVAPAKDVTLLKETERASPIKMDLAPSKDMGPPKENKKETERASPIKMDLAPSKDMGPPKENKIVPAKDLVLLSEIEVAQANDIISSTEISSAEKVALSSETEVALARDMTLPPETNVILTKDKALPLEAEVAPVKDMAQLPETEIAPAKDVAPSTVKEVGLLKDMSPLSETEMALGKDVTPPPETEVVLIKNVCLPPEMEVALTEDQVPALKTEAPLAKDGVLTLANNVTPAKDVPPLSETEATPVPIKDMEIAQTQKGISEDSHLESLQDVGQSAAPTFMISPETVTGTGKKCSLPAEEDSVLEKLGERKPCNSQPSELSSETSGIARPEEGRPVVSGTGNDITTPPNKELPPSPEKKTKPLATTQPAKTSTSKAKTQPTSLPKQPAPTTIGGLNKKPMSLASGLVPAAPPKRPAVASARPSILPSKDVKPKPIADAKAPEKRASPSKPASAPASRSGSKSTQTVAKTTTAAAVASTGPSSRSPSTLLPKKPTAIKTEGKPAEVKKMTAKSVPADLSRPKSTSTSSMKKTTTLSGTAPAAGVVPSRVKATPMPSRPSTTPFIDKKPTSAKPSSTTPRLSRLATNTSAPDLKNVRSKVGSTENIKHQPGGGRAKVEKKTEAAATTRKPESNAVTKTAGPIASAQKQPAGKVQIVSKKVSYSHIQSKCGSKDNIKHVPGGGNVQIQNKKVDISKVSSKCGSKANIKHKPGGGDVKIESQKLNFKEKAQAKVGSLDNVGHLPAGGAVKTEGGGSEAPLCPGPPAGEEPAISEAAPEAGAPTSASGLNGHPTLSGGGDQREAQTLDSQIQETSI
inactive: ibrutinib 0.172 | [1] 0.027 | ralimetinib -0.1 | [2] -0.166 | [3] 0.03 | [4] 0.048 | [5] 0.019 | [6] 0.012 | [7] 0.082 | [8] 0.047 | vemurafenib -0.019 | [9] -0.035 | barasertib -0.038 | [10] 0.069 | volasertib 0.044 | [11] -0.266 | saracatinib 0.041 | sotrastaurin -0.04

LAMP1 (UniProt P11279)
UniProt P11279, sequence (P11279 whole entry, looked up): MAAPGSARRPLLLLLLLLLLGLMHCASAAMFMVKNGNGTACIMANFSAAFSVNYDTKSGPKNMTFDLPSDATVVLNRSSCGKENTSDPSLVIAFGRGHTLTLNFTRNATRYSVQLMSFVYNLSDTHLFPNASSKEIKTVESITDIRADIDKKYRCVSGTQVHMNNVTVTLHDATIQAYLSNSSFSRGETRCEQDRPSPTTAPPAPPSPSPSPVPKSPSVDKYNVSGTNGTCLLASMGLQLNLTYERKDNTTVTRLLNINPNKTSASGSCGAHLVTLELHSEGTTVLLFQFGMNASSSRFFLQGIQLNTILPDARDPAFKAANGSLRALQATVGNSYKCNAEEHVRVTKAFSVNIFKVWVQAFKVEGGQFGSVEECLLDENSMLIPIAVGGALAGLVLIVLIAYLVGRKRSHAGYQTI
active: [12] -0.508
inactive: ibrutinib 0.034 | [1] -0.031 | ralimetinib -0.003 | [2] -0.11 | [3] 0.008 | [4] 0.01 | [5] 0.003 | [6] 0.022 | [7] -0.04 | [8] -0.032 | vemurafenib -0.009 | [9] 0.02 | barasertib 0.001 | [10] 0.059 | volasertib 0.056 | [11] -0.097 | [13] 0.24 | saracatinib 0.018 | sotrastaurin 0.022

MINDY1 isoform 3 (UniProt Q8N5J2)
inactive: ibrutinib 0.199 | [1] 0 | ralimetinib 0.001 | [2] -0.121 | [3] -0.022 | [4] -0.179 | [5] -0.161 | [6] -0.034 | [7] 0.015 | [8] 0.065 | vemurafenib -0.049 | [9] -0.26 | barasertib -0.201 | [10] 0.059 | volasertib -0.041 | [11] -0.106 | saracatinib 0.076 | sotrastaurin 0.074

MANEA (UniProt Q5SRI9)
active: [12] -0.627
inactive: ibrutinib 0 | [1] 0.038 | ralimetinib 0.024 | [2] -0.1 | [3] 0.041 | [5] -0.009 | [6] 0.037 | [7] 0.114 | [8] 0.068 | vemurafenib 0.035 | [9] -0.019 | barasertib -0.071 | [10] -0.001 | volasertib -0.084 | [11] 0.005 | [13] 0.254 | saracatinib -0.059 | sotrastaurin -0.019

MICU2 (UniProt Q8IYU8)
inactive: ibrutinib 0.036 | [1] -0.095 | ralimetinib -0.019 | [2] -0.026 | [3] -0.016 | [4] -0.019 | [5] -0.004 | [6] 0.012 | [7] -0.018 | [8] 0.013 | vemurafenib -0.061 | [9] 0.043 | barasertib 0.109 | [10] -0.023 | volasertib 0 | [11] -0.036 | [12] 0.013 | [13] -0.101 | saracatinib 0.021 | sotrastaurin 0.126

MLST8 (UniProt Q9BVC4)
UniProt Q9BVC4, sequence (Q9BVC4 whole entry, looked up): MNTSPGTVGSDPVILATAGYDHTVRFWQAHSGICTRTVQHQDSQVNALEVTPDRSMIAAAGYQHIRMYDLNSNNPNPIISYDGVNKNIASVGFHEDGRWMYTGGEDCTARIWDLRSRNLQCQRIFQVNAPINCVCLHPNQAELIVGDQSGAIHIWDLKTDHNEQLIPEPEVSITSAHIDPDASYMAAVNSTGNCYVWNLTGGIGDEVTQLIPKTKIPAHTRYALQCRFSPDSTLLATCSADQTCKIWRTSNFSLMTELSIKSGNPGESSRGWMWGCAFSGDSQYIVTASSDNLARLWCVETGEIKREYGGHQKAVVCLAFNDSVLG
inactive: ibrutinib 0 | [1] 0.011 | ralimetinib -0.038 | [2] 0.021 | [3] 0.063 | [4] -0.042 | [5] -0.021 | [6] -0.003 | [7] 0.044 | [8] 0.023 | vemurafenib 0.025 | [9] 0.029 | barasertib 0.074 | [10] 0.026 | volasertib -0.009 | [11] 0.023 | [12] -0.03 | [13] 0.012 | saracatinib 0.075 | sotrastaurin -0.045

MME (UniProt P08473)
inactive: ibrutinib 0.286 | [1] -0.093 | ralimetinib -0.117 | [2] -0.156 | [3] -0.012 | [4] -0.024 | [5] -0.23 | [6] 0.007 | [7] -0.025 | [8] -0.043 | [9] -0.092 | barasertib -0.084 | volasertib 0.001 | [11] 0.075 | [12] -0.044 | [13] 0.009 | saracatinib -0.114 | sotrastaurin 0.016

MCUB (UniProt Q9NWR8)
active: [6] 0.443
inactive: ibrutinib 0.127 | [1] 0.013 | ralimetinib 0.054 | [2] 0.045 | [3] -0.063 | [4] 0.039 | [5] -0.219 | [7] 0.04 | [8] 0.204 | [9] -0.175 | barasertib 0.156 | volasertib -0.041 | [11] -0.222 | [12] 0 | [13] -0.054 | saracatinib -0.096 | sotrastaurin -0.008

LEPROT (UniProt O15243)
UniProt O15243, sequence (O15243 whole entry, looked up): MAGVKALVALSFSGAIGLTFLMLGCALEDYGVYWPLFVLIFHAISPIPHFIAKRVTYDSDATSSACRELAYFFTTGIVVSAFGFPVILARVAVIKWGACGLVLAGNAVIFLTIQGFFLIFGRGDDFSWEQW
inactive: ibrutinib 0.005 | [1] -0.273 | ralimetinib -0.034 | [2] 0.054 | [3] 0.267 | [6] 0.181 | [7] 0.016 | [8] 0 | [9] 0.112 | barasertib 0.042 | [10] 0.144 | volasertib 0.102 | [11] -0.086 | [12] -0.043 | [13] -0.02 | sotrastaurin -0.009

MED8 isoform 2 (UniProt Q96G25)
UniProt Q96G25, sequence (Q96G25 whole entry, looked up): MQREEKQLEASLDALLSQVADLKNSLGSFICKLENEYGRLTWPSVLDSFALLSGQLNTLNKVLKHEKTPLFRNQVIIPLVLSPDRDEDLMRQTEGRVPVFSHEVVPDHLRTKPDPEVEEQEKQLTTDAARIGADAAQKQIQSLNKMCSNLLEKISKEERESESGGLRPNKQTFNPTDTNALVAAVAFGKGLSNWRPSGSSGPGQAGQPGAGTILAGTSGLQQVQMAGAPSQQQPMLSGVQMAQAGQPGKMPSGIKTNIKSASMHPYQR
inactive: ibrutinib 0.109 | [1] 0.024 | ralimetinib 0.012 | [2] 0.036 | [3] 0.006 | [4] -0.03 | [5] -0.001 | [6] -0.005 | [7] -0.05 | [8] -0.058 | vemurafenib -0.022 | [9] 0.018 | barasertib 0.081 | [10] -0.051 | volasertib -0.003 | [11] 0.013 | [12] 0.214 | [13] -0.092 | saracatinib -0.002 | sotrastaurin 0.091

METTL21A (UniProt Q8WXB1)
UniProt Q8WXB1, sequence (Q8WXB1 whole entry, looked up): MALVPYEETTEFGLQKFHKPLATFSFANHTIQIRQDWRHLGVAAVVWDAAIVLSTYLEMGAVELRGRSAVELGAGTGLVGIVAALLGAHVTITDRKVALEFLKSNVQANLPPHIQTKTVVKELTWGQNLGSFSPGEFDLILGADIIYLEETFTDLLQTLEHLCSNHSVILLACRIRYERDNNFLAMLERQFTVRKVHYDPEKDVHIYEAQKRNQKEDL
active: saracatinib 0.263
inactive: ibrutinib 0.006 | [1] -0.106 | ralimetinib 0.021 | [2] -0.032 | [3] 0 | [4] -0.019 | [5] -0.138 | [6] 0 | [7] 0.009 | [8] -0.032 | [9] 0.04 | barasertib 0.062 | volasertib -0.034 | [11] -0.054 | [12] -0.011 | [13] 0.049 | sotrastaurin 0.04

MED25 isoform 3 (UniProt Q71SY5)
active: [10] -0.256
inactive: ibrutinib -0.034 | [1] 0.001 | ralimetinib -0.071 | [2] 0.045 | [3] -0.023 | [4] 0.038 | [5] -0.039 | [6] 0.035 | [7] 0.057 | [8] 0.025 | [9] 0.018 | barasertib 0.034 | volasertib -0.032 | [11] -0.046 | [12] 0.013 | [13] -0.056 | saracatinib 0.032 | sotrastaurin 0.083

MAN2B2 (UniProt Q9Y2E5)
UniProt Q9Y2E5, sequence (Q9Y2E5 whole entry, looked up): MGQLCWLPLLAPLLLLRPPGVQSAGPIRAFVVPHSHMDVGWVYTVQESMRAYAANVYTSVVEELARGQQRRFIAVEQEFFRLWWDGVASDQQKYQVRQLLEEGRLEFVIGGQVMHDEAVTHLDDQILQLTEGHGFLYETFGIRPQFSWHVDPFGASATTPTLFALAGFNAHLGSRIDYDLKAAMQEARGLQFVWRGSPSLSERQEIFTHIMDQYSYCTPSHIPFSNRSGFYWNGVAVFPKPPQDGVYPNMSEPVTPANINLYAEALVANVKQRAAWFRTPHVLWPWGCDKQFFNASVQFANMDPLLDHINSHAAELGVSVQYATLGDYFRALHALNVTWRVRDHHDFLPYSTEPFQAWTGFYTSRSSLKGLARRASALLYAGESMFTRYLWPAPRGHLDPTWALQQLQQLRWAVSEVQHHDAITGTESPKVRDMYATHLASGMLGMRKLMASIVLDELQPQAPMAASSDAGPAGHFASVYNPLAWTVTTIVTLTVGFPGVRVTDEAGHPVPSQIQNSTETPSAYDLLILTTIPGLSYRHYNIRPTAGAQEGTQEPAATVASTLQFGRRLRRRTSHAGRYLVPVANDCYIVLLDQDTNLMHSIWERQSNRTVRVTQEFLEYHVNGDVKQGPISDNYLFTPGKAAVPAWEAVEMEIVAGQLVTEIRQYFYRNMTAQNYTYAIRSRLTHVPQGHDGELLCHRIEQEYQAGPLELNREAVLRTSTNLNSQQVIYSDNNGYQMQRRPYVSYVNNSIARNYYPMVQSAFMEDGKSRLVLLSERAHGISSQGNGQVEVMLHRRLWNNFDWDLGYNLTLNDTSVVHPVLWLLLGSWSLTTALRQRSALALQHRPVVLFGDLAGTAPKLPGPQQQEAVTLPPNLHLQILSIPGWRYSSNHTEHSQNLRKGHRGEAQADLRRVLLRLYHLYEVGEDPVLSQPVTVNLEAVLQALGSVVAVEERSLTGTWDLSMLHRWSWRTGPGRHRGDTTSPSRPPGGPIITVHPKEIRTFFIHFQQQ
inactive: ibrutinib -0.019 | [1] -0.026 | ralimetinib 0.008 | [2] 0.083 | [3] -0.051 | [4] 0.056 | [5] -0.013 | [6] -0.013 | [7] -0.024 | [8] 0.012 | [9] -0.028 | barasertib -0.047 | [10] -0.013 | volasertib -0.006 | [11] -0.022 | saracatinib -0.053 | sotrastaurin -0.024
active: [12] 0.648 | [13] -0.649

MAP4K5 (UniProt Q9Y4K4)
UniProt Q9Y4K4, sequence (Q9Y4K4 whole entry, looked up): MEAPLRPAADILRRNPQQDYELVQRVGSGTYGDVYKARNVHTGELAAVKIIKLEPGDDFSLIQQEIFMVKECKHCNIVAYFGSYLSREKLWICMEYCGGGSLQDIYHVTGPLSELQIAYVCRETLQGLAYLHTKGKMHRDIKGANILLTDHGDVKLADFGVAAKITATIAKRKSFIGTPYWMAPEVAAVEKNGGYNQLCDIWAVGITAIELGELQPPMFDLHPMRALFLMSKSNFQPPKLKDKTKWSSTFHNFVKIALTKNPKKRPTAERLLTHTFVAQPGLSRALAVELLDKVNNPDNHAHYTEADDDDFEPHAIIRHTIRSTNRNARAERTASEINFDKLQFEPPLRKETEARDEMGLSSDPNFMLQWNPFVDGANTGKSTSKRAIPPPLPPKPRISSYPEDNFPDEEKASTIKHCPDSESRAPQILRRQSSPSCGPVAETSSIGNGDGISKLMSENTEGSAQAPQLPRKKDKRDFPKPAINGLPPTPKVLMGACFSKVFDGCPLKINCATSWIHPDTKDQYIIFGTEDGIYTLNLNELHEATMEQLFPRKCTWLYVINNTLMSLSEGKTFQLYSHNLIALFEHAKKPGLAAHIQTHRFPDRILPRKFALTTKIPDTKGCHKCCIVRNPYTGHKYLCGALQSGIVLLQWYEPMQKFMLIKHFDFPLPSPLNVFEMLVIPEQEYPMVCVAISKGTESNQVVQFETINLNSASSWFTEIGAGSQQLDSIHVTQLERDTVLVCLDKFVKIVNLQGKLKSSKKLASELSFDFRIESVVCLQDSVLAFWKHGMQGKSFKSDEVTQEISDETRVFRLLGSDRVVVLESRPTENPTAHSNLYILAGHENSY
inactive: ibrutinib 0.029 | [1] 0.108 | ralimetinib 0.039 | [2] 0.002 | [3] 0.098 | [4] -0.003 | [5] 0.009 | [6] 0 | [7] 0.021 | [8] 0.025 | vemurafenib 0.185 | [9] -0.011 | barasertib 0.23 | volasertib -0.069 | [11] 0.014 | [12] 0 | [13] -0.007 | saracatinib 0.01

MBD2 (UniProt Q9UBB5)
inactive: ibrutinib 0.013 | [1] 0.018 | ralimetinib -0.043 | [2] -0.03 | [3] 0.016 | [4] -0.013 | [5] -0.017 | [6] -0.053 | [7] -0.048 | [8] 0.007 | vemurafenib -0.014 | [9] 0.016 | barasertib -0.009 | [10] 0.059 | volasertib -0.021 | [11] 0.073 | [12] -0.005 | [13] -0.007 | saracatinib -0.036 | sotrastaurin -0.089

LIMK1 (UniProt P53667)
UniProt P53667, sequence (P53667 whole entry, looked up): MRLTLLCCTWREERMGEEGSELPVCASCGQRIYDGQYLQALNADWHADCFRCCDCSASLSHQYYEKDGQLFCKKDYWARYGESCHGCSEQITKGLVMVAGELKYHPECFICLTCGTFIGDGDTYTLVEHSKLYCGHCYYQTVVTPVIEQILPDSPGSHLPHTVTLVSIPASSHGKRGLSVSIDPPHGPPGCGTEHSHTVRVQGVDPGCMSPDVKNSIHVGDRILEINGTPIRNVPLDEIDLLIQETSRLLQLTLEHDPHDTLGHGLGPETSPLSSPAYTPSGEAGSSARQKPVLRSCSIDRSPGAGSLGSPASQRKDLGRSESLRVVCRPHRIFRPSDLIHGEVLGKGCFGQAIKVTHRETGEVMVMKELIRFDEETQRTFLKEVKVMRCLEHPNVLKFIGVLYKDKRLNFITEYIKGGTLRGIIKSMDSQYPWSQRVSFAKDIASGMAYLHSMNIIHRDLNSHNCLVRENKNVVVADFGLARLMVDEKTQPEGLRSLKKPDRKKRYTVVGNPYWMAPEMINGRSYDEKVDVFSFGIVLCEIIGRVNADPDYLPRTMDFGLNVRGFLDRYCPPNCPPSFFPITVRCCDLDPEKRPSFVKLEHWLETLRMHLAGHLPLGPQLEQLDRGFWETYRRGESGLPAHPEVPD
active: ibrutinib 0.546
inactive: [1] -0.04 | ralimetinib -0.125 | [2] -0.161 | [4] -0.067 | [5] 0.026 | [6] -0.085 | [7] 0.059 | [8] -0.148 | vemurafenib 0.234 | [9] 0.179 | barasertib 0.007 | [10] -0.195 | volasertib -0.215 | [11] 0.108 | [12] -0.104 | [13] -0.028 | saracatinib -0.022 | sotrastaurin -0.15

MAST2 (UniProt Q6P0Q8)
inactive: ibrutinib 0.136 | [1] 0.054 | ralimetinib 0.033 | [2] -0.084 | [3] 0.071 | [5] -0.157 | [6] 0.03 | [7] 0.031 | [8] -0.022 | vemurafenib 0.134 | [9] -0.062 | barasertib 0.105 | [10] 0.068 | volasertib 0.045 | [11] -0.127 | [12] 0.102 | [13] 0.06 | saracatinib 0.056 | sotrastaurin -0.024
